Source: PubChem
Most compounds without a hit are left out; they make up all but 19% or so of the library.
DT40 TDP1 no CPT – qHTS for Inhibitors of human tyrosyl-DNA phosphodiesterase 1 (TDP1): qHTS in cells in absence of CPT; DT40 Tdp1-/- hTDP1 cells, no CPT, ATP luminescence, 48 h; Potency, µM (doses to about 46.2 µM), for inactives: at the highest dose activity change, negative = growth inhibition, hits mostly inhibitors; 15% of 420,000 active; further: potency means the concentration at half of the fitted maximal effect; nearly all actives have a fitted effect of over 55% in size
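Cells were dispensed at 400 per well, compounds added by pin tool, plates incubated ≥48 hr at 37 °C, then CellTiter-Glo added for 30 min at room temperature before luminescence reading. Line: DT40 Tdp1-/- complemented with hTDP1; camptothecin omitted.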
HT1080NT lethal – kills 2HG-producing HT-1080-NT fibrosarcoma cells; 1.6% of 360,000 active; HT-1080-NT fibrosarcoma viability, CellTiter-Glo ATP luminescence, 48 h; Potency, µM (highest dose often 46.1 µM), for inactives: at the top dose activity, negative = less viability, usual class: cytotoxic;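 further: NT is the 2HG producing partner of a matched IDH1 knockdown line; potency means the concentration at half of the fitted maximal effect; 0% = DMSO-treated cells and -100% = media-only wells without cells; nearly all actives have a fitted effect of over 55% in size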
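Viability by CellTiter-Glo luminescence after 48 h compound exposure at 37C of HT-1080-NT cells (750/well, RPMI, 5% FBS). % activity scaled between DMSO wells and medium-only wells, then curve-fitted and categorized by curve class.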
IL-1B inflam inh – inhibitors of inflammasome signaling (IL-1 beta secretion); activity change, % at 57.5 µM; AID 743279; 4.7% of 360,000 active; THP-1 LPS/ATP IL-1B secretion, AlphaLISA, 16 h; active compounds read low; in the data active means activity change below about -50%; inconclusive means mostly about -30% to -49%
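Secreted IL-1B measured by AlphaLISA bead assay after 16 h compound exposure of THP-1 cells; compounds (final up to 57.5 uM) added 1 h before LPS (250 ng/mL) and ATP (1.25 mM) stimulation; lower signal means less secretion.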
TDP1 cell CPT – growth inhibition of DT40 Tdp1-/-;hTDP1 cells with camptothecin (screen for TDP1 inhibitors); chicken DT40 Tdp1-/-;hTDP1 cells + 20 nM CPT, ATP luminescence, 48 h; Potency, µM (top dose mostly 46.2 µM), for the others: at the top dose activity change, negative = growth inhibition, usual class: inhibitors; 12% of 420,000 active; further: potency means the concentration at half of the fitted maximal effect; nearly all actives have a fitted effect of over 55% in size
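Chicken DT40 Tdp1-/- cells complemented with human TDP1, 400 cells/well, exposed to compounds plus 20 nM camptothecin for at least 48 h at 37 C; viability read as ATP content by CellTiter-Glo luminescence.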
HT1080 IDH1KD tx – HT-1080 IDH1 knockdown cell toxicity (counter line); HT-1080 IDH1 knockdown viability, ATP luminescence, 48 h; 2% of 360,000 active; Potency, µM (highest dose often 46.1 µM), without a hit: top-dose activity, negative = toxicity, actives largely listed as cytotoxic;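 further: potency means the concentration at half of the fitted maximal effect; 0% = DMSO wells and -100% = cell-free medium wells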
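CellTiter-Glo luminescence after 48 h compound exposure at 37 degrees C of IDH1-knockdown HT-1080 cells in 5% FBS RPMI. %Activity scaled between DMSO wells and cell-free media wells, with curves fitted and assigned curve classes.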
* hit, by the source's call; ? = inconclusive; / = no result given; [ ] = dose if it differs, or a comment. Unless noted, the call rests on the fitted dose curve; in most records, active means well fitted curve in the direction sought with a large enough effect; inconclusive means small, poorly fitted or top-dose-only effect, or another doubt; inactive means no such curve, though single readings can be large; an effect the other way counts as inactive or inconclusive. Unless noted, on the % scale 0 is the no-effect control and ±100 the full control effect.

SMILES	DT40 TDP1 no CPT	HT1080NT lethal	IL-1B inflam inh	TDP1 cell CPT	HT1080 IDH1KD tx
COc1ccc(C2=NOC(Cn3nc(C(=O)NCc4ccco4)cc3-c3ccccc3)C2)cc1 (centres undefined)	16.4µM*	-2.8%	-27.0	?	-1.9%
NC(=O)c1ncn([C@@H]2O[C@H](CNCc3cc(Cl)ccc3OCc3ccc(Cl)cc3)[C@@H](O)[C@H]2O)n1	0.3%	7.6%	34.0	16.6%	8.3%
CCOC(=O)[C@]12CCCC=C1N(Cc1ccco1)C(=O)[C@H](CC(=O)NCCCN1CCCC1=O)C2	-19.6%	29.9%	18.5	-3.4%	9.7%
CCCCOc1ccccc1C1CC(=O)NC2=C1C(=O)CCC2 (centres undefined)	1.64µM*	2.31µM*	29.7	1.64µM*	1.64µM*
S=c1[nH]nc(COc2ccc(Cl)cc2)n1-c1ccccc1	?	12.2%	31.0	-27.2%	24.6%
COC(=O)Cc1csc(Nc2ccc(F)c(Cl)c2)n1	1.6%	11.2%	13.0	-21.4%	3.6%
CN(Cc1cn(C)c2ccccc12)C(=S)Nc1cc(F)cc(F)c1	?	1.2%	-14.3	-25.4%	0.0%
Cc1ccc(C(=O)NCC2CCCO2)cc1S(=O)(=O)N1CCCCC1 (centres undefined)	4.3%	-0.4%	7.0	-0.5%	5.3%
COc1ccc(-n2nc(C(=O)N3CCCC(C)C3)c3c4ccccc4n(C)c3c2=O)cc1 (centres undefined)	?	/	/	25.9µM*	/
O=S(=O)(c1ccc(Br)cc1)N1CCN(c2ccccc2)CC1	-2.1%	14.5%	7.9	12.7%	0.7%
COc1ccc(CCNC(=O)CSc2nnc(Cc3cccn3C)n2C)cc1OC	-8.5%	15.1%	1.6	-14.8%	17.5%
CN(C)CCCN(Cc1ccccc1)C(=S)Nc1cccc(C(F)(F)F)c1	?	-5.1%	16.5	14.6µM*	-13.2%
N=C1SCC(=O)N1c1ncc(Cc2cccc(Cl)c2)s1	?	-22.1%	-103.0*	?	-21.6%
CC(C)(CN1CCN(C(c2ccccc2)c2ccccc2)CC1)NS(=O)(=O)c1ccccc1	16.4µM*	-4.6%	13.0	23.1µM*	-17.6%
COCc1nnc(NC(=O)c2ccc(S(=O)(=O)N(CC(C)C)CC(C)C)cc2)o1	?	?	88.6	?	?
O=C(C=Cc1ccccc1)c1c[nH]c2ccccc2c1=O	6.51µM*	8.2µM*	-98.2*	6.51µM*	?
O=C(O)c1ccccc1C(=O)N1CCN(c2ncccn2)CC1	-13.2%	12.1%	32.4	-12.0%	12.0%
Cc1cc(C)cc(Oc2coc3cc(OCC(=O)NC4CCCCC4)ccc3c2=O)c1	20.6µM*	/	/	?	/
C/C(=N/Nc1nc(C)cc(C)n1)c1ccc(Br)cc1	?	-9.5%	1.6	?	-20.1%
COc1ccccc1/C=c1\sc2nc(-c3ccccc3OC)nn2c1=O	16.4µM*	-0.6%	7.2	?	-2.0%
COc1ccc(S(=O)(=O)N2CCOC2CNC(=O)C(=O)NCCc2ccc(OC)c(OC)c2)cc1 (centres undefined)	?	-2.4%	0.0	16.4µM*	-10.4%
CC(=O)c1ccc(OCCCC(=O)Nc2nnc(C3CC3)s2)cc1	-0.7%	1.3%	22.7	0.9%	18.3%
Cc1ccc(Cn2c(O)c(N=NC(=S)Nc3ccccc3F)c3cc(S(=O)(=O)N4CCOCC4)ccc32)cc1	2.06µM*	-12.0%	-12.2	3.66µM*	-12.4%
COc1ccc(S(=O)(=O)N2CCCCC2c2cc(C(=O)Nc3ccc(F)c(Cl)c3)no2)cc1 (centres undefined)	16.4µM*	?	-17.3	16.4µM*	?
CN(C(=O)c1cc(S(=O)(=O)N2CCc3ccccc32)cn1C)C1CCCCC1	18.4µM*	-1.8%	-2.9	20.6µM*	-16.6%
SMILES	DT40 TDP1 no CPT	HT1080NT lethal	IL-1B inflam inh	TDP1 cell CPT	HT1080 IDH1KD tx
CC(=O)/C(N=Nc1ccc(-n2ccc(C(F)(F)F)n2)cc1)=C(\C)O	-21.2%	12.9%	/	7.1%	11.7%
CCCN1CCC(=O)N([C@H](CO)Cc2ccccc2)CC1	-10.9%	1.9%	-21.3	0.8%	-2.6%
CCOc1ccc(NC(=O)c2cc(SC)ccc2Cl)cc1	16.4µM*	2.7%	-17.7	18.4µM*	1.9%
CCn1c2ccccc2c2cc(/C=N/NC(=O)c3ccc(O)cc3)ccc21	25.9µM*	?	-13.8	23.1µM*	?
O=S(=O)(c1cccs1)N1CN(Cc2ccco2)c2nc3ccccc3nc21	13µM*	-13.2%	-18.6	?	-15.2%
Cc1cc(/C=C\c2ccccc2)nc2ccccc12	-23.2%	2.1%	-52.3*	-6.7%	-24.2%
O=C(CSc1nc(-c2ccc(F)cc2)cs1)NCC1CCCO1 (centres undefined)	20.6µM*	1.8%	-12.5	-27.5%	-2.9%
O=S(=O)(c1cnc(Cl)c(Br)c1)N1CCc2ccccc21	?	20.6µM*	-102.9*	16.4µM*	?
Cc1cccc(N2CCN(C(=O)c3ccc4nc(N5CCCCC5)sc4c3)CC2)c1C	18.4µM*	7.4%	33.6	20.6µM*	4.8%
Cc1cccn2c(=O)nc(SCC(=O)Nc3ccc4c(c3)OCCO4)nc12	-4.6%	-3.8%	8.1	-23.9%	-20.8%
CC(C)C[C@H](N)c1cn([C@@H](CCCCN)C(=O)N2CCNCC2)nn1	6.51µM*	1.64µM*	?	8.2µM*	1.16µM*
O=[N+]([O-])c1ccc(NC(=S)N2CCc3ccccc32)cc1	-10.8%	-0.8%	-8.0	-15.1%	-25.4%
COc1cccc(CNC(=O)C2CCN(S(=O)(=O)c3ccc4c(c3)CC(C)N4C(C)=O)CC2)c1 (centres undefined)	-12.4%	9.9%	10.9	-3.3%	3.1%
COCC(=O)N1CCC(Oc2ccc(C(=O)NC3CCOC(C)(C)C3)cc2)CC1 (centres undefined)	-4.8%	0.0%	0.0	-2.4%	-2.6%
Nc1ccc2oc3ccc(N)cc3c(=O)c2c1	-6.6%	-2.8%	-73.2*	4.4%	3.2%[9.24 µM]
Cc1cc(N2CCN(c3cccc(C(F)(F)F)c3)CC2)n2nc(-c3ccccc3C)nc2n1	16.4µM*	/	/	18.4µM*	/
CCNC(=O)C1(C)CCCN(Cc2cccc3c2OCCO3)C1 (centres undefined)	-20.2%	15.6%	20.8	3.2%	3.4%
CCc1nnc(NC(=O)c2ccc(Br)o2)s1	-1.2%	8.7%	-13.5	-1.7%	9.6%
C[C@@H]1NC(=O)c2cc([N+](=O)[O-])cc(I)c2OCC[C@@H](C(=O)NC(CC(=O)O)C(N)=O)NC(=O)[C@H](CC(N)=O)NC1=O (some centres undefined)	-5.4%	5.1%	-3.3	7.1%	16.2%
Cc1nc(CC(=O)N2CCN(c3cccc(C)c3C)CC2)cs1	-6.9%	10.1%	16.4	-19.6%	0.1%
CCOC(=O)C1C(=O)NC(SCC(=O)Nc2nccs2)=C(C#N)C1c1ccccc1OCC (centres undefined)	13µM*	10.5%	-6.1	?	1.4%
CSc1ccccc1OCc1cc(C(=O)NCCn2nc(C)cc2C)no1	?	0.7%	9.6	11.6µM*	-3.2%
O=[N+]([O-])c1ccc(NC(c2ccccc2)c2ccc3cccnc3c2O)cc1 (centres undefined)	4.61µM*	?	73.0	3.26µM*	?
OC(CN1CCN(c2ccc(C(F)(F)F)cn2)CC1)c1ccccc1 (centres undefined)	?	-7.5%	-22.4	-11.6%	-22.9%
